Assay results taken from PubChem BioAssay (Tox21).
Results filed as inconclusive are left out. A call without a number means that no potency is given here. Some structures have more than one record in an assay (separate samples or runs), and their calls can disagree. Activity calls are given as the source filed them. The call rests on the fitted dose curve; in most records, active means well fitted curve in the direction sought with a large enough effect in the repeat runs; inconclusive means weak or mixed curves; inactive means no such curve, though single readings can be large; an effect the other way counts as inactive or inconclusive.

Columns and labels:
[1] = A CellTox Green Cytotoxicity Assay to monitor cytotoxicity in HEK293 cells - 32 hour (AID 1224881); further: nearly all actives have a fitted effect of over 40% in size
In short: (§1)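 Each value comes from one timepoint of a single continuous run in which HEK293 cells with CellTox Green were exposed to compound for up to 40 h at 37 C, dye fluorescence rising with cell death.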

[2] = A CellTox Green Cytotoxicity Assay to monitor cytotoxicity in HepG2 cells - 0 hour (AID 1224882); further: nearly all actives have a fitted effect of over 35% in size
In short: (§2)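 Continuous culture of HepG2 cells with a membrane-impermeant DNA dye; rising fluorescence marks dead cells. Compound exposure lasted up to 40 h at 37 C, with reads every 8 h from 0 h.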

[3] = A CellTox Green Cytotoxicity Assay to monitor cytotoxicity in HepG2 cells - 32 hour (AID 1224883); further: nearly all actives have a fitted effect of over 50% in size
In short: as §2

[4] = A CellTox Green Cytotoxicity Assay to monitor cytotoxicity in HEK293 cells - 8 hour (AID 1224884); further: nearly all actives have a fitted effect of over 35% in size
In short: as §1

[5] = qHTS RealTime-Glo MT Cell Viability Assay in HepG2 cells - 16 hour (AID 1224885); further: nearly all actives have a fitted effect of over 50% in size
In short: (§3)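 Cell number in HepG2 cultures estimated from NanoLuc luminescence generated by metabolic reduction of a prosubstrate by living cells. The homogeneous, nonlytic format allowed repeated reads at 0, 8, 16, 24, 32 and 40 h of compound exposure.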

[6] = qHTS RealTime-Glo MT Cell Viability Assay in HEK293 cells - 24 hour (AID 1224886); further: nearly all actives have a fitted effect of over 50% in size; on activity change, negative = cytotoxicity: top concentration of the series differs between compounds
In short: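 Homogeneous bioluminescent viability format in HEK293 cells (600 cells/well). Following 5 h at 37 C/5% CO2, 23 nL compound was pintooled; the signal was measured repeatedly during 40 h incubation.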

[7] = qHTS RealTime-Glo MT Cell Viability Assay in HEK293 cells - 8 hour (AID 1224887); further: nearly all actives have a fitted effect of over 50% in size; on activity change, negative = cytotoxicity: top concentration of the series differs between compounds
In short: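 qHTS format; HEK293 cells with NanoLuc/prosubstrate reagent, 37 C/5% CO2 for 5 h pre-dosing; compounds 23 nL in DMSO; luminescence at each time point reflects viable cells.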

[8] = A CellTox Green Cytotoxicity Assay to monitor cytotoxicity in HEK293 cells - 16 hour (AID 1224888); further: nearly all actives have a fitted effect of over 35% in size
In short: as §1

[9] = qHTS RealTime-Glo MT Cell Viability Assay in HepG2 cells - 0 hour (AID 1224889); further: nearly all actives have a fitted effect of over 50% in size
In short: as §3

[10] = A CellTox Green Cytotoxicity Assay to monitor cytotoxicity in HepG2 cells - 8 hour (AID 1224890); further: nearly all actives have a fitted effect of over 45% in size
In short: as §2
Potency means the concentration at half of the fitted maximal effect.

| Structure (SMILES) | Potency [1] | Potency [2] | Potency [3] | Potency [4] | Potency [5] | Potency [6] | Potency [7] | Potency [8] | Potency [9] | Potency [10] | cytotoxicity [2] | cytotoxicity increase [4] | activity change, negative = cytotoxicity [9] |
| --- | --- | --- | --- | --- | --- | --- | --- | --- | --- | --- | --- | --- | --- |
| COC(=O)C1=C(C)NC(C)=C(C(=O)OCC(C)C)C1c1ccccc1[N+](=O)[O-] (stereo not given) | 49 µM (active) and inactive | inactive | inactive | inactive | 43.6 µM (active) | 24.5 µM (active) | 21.9 µM (active) | inactive | 21.9 µM (active) | inactive |  |  |  |
| Cc1cc(O)c(C(C)(C)C)cc1C(C)(C)C | 24.5 µM (active) | inactive | 24.5 µM (active) | 19.5 µM (active) | 43.6 µM (active) | 19.5 µM (active) | 13.8 µM (active) | 34.7 µM (active) | inactive | 24.5 µM (active) |  |  |  |
| Cc1cc(N)c(S(=O)(=O)O)cc1Cl | inactive | inactive | inactive | inactive | inactive | inactive | inactive | inactive | inactive | inactive |  |  |  |
| C=CC(=O)OCCn1c(=O)n(CCOC(=O)C=C)c(=O)n(CCOC(=O)C=C)c1=O | 34.7 µM (active) | inactive | 43.6 µM (active) | inactive | 15.5 µM (active) | 11 µM (active) | inactive | inactive | inactive | inactive |  |  |  |
| Clc1ccc2nsnc2c1NC1=NCCN1 | inactive | inactive | inactive | inactive | inactive | inactive | inactive | inactive | inactive | inactive |  |  |  |
| CC[C@H](c1ccc(O)cc1)[C@@H](CC)c1ccc(O)cc1 | 38.9 µM (active) and inactive | inactive | 43.6 µM (active) | inactive | inactive | 24.5 µM (active) | inactive | inactive | inactive | 54.9 µM (active) and inactive |  |  |  |
| Nc1ccc2cc(S(=O)(=O)O)cc(O)c2c1N=Nc1ccccc1C(F)(F)F | inactive | inactive | inactive | inactive | inactive | inactive | inactive | inactive | inactive | inactive |  |  |  |
| O=[N+]([O-])c1ccccc1Nc1ccccc1 | inactive | inactive | inactive | inactive | inactive | inactive | inactive | inactive | inactive | inactive |  |  |  |
| CCCCN1CCCC[C@H]1C(=O)Nc1c(C)cccc1C | inactive | inactive | inactive | inactive | inactive | inactive | inactive | inactive | inactive | inactive |  |  |  |
| NC(=O)NS(=O)(=O)c1ccc(N)cc1 | inactive | inactive | inactive | inactive | inactive | inactive | inactive | inactive | inactive | inactive |  |  |  |
| Cc1cccc(CN2CCN(C(c3ccccc3)c3ccc(Cl)cc3)CC2)c1 (stereo not given) | inactive | inactive | inactive | inactive | inactive | inactive | inactive | inactive | inactive | inactive |  |  |  |
| CC(C)(C)C(=O)OCOC(=O)[C@@H]1N2C(=O)[C@@H](NC(=O)[C@H](N)c3ccccc3)[C@H]2SC1(C)C | inactive | inactive | inactive | inactive | inactive | inactive | inactive | inactive | inactive | inactive |  |  |  |
| C[n+]1ccn(Cc2ccccc2)c1 | inactive | inactive | inactive | inactive | inactive | inactive | inactive | inactive | inactive | inactive |  |  |  |
| O=C(O)c1ccc(Cl)c(Cl)c1 | inactive | inactive | inactive | inactive | inactive | inactive | inactive | inactive | inactive | inactive |  |  |  |
| OC1(c2ccc(Cl)c(C(F)(F)F)c2)CCN(CCCC(c2ccc(F)cc2)c2ccc(F)cc2)CC1 | 23.9 µM (active) | inactive | 8.49 µM (active) | 21.3 µM (active) | 10.7 µM (active) | 9.52 µM (active) | 19 µM (active) | 23.9 µM (active) | inactive | 19 µM (active) |  |  |  |
| Cc1onc(-c2ccccc2Cl)c1C(=O)N[C@@H]1C(=O)N2[C@@H]1SC(C)(C)[C@@H]2C(=O)O | inactive | inactive | inactive | inactive | inactive | inactive | inactive | inactive | inactive | inactive |  |  |  |
| O=[N+]([O-])c1cc([N+](=O)[O-])c2ccc(S(=O)(=O)O)cc2c1O | inactive | inactive | inactive | inactive | inactive | inactive | inactive | inactive | inactive | inactive |  |  |  |

| Structure (SMILES) | Potency [1] | Potency [2] | Potency [3] | Potency [4] | Potency [5] | Potency [6] | Potency [7] | Potency [8] | Potency [9] | Potency [10] | cytotoxicity [2] | cytotoxicity increase [4] | activity change, negative = cytotoxicity [9] |
| --- | --- | --- | --- | --- | --- | --- | --- | --- | --- | --- | --- | --- | --- |
| Cc1onc(-c2c(Cl)cccc2Cl)c1C(=O)N[C@@H]1C(=O)N2[C@@H]1SC(C)(C)[C@@H]2C(=O)O | inactive | inactive | inactive | inactive | inactive | inactive | inactive | inactive | inactive | inactive |  |  |  |
| CCCCCCCC/C=C/CCCCCCCC1=NCCN1CCO | 24.5 µM (active) | inactive | 13.8 µM (active) | 49 µM (active) | 24.5 µM (active) | 19.5 µM (active) | 43.6 µM (active) | 34.7 µM (active) | inactive | 49 µM (active) |  |  |  |
| COC(=O)c1cc(Cl)ccc1OC | inactive | inactive | inactive | inactive | inactive | inactive | inactive | inactive | inactive | inactive |  |  |  |
| O=C(Nc1ccc(Oc2ccc(Cl)cc2)c(Cl)c1)c1cc(I)cc(I)c1O | inactive | inactive | inactive | inactive | inactive | inactive | inactive | inactive | inactive | inactive |  |  |  |
| COC(=O)C1=C(C)NC(C)=C(C(=O)OCCc2ccc(N3CCN(C(c4ccccc4)c4ccccc4)CC3)cc2)C1c1cccc([N+](=O)[O-])c1 (stereo not given) | inactive | inactive | inactive | inactive | inactive | inactive | inactive | inactive | inactive | inactive |  |  |  |
| CCCCCCCCCCCC(=O)NCCCN(C)C | 54.9 µM (active) | inactive | 24.5 µM (active) | 54.9 µM (active) | 49 µM (active) | 43.6 µM (active) | 49 µM (active) | 54.9 µM (active) | inactive | 54.9 µM (active) |  |  |  |
| Clc1ccc2n[nH]nc2c1 | inactive | inactive | inactive | inactive | inactive | inactive | inactive | inactive | inactive | inactive |  |  |  |
| CSc1cnc(C)cn1 | 89.4 µM (active) | 56.4 µM (active) | 63.3 µM (active) | 63.3 µM (active) | inactive | inactive | inactive | 89.4 µM (active) | inactive | 56.4 µM (active) |  |  |  |
| CCCCCCCCCCCCCCCC[N+](C)(C)CCN(Cc1ccc(OC)cc1)c1ncccn1 | 9.52 µM (active) | inactive | 6.74 µM (active) | 19 µM (active) | 8.49 µM (active) | 1.07 µM (active) | 2.13 µM (active) | 19 µM (active) | inactive | 19 µM (active) |  |  |  |
| CC[C@H]1O[C@]2(CC[C@@H]1C)C[C@@H]1C[C@@H](C/C=C(\C)C[C@@H](C)/C=C/C=C3\CO[C@@H]4[C@H](O)C(C)=C[C@@H](C(=O)O1)[C@]34O)O2 | 48.5 µM (active) | inactive | 27.3 µM (active) | inactive | 43.3 µM (active) | 34.4 µM (active) | 43.3 µM (active) | 48.5 µM (active) | inactive | 48.5 µM (active) |  |  |  |
| COc1c(C)c2c(c(O)c1C/C=C(\C)CCC(=O)O)C(=O)OC2 | inactive | inactive | inactive | inactive | inactive | inactive | inactive | inactive | inactive | inactive |  |  |  |
| CCCCN(CCCC)C(=O)N(CCCC)CCCC | inactive | inactive | inactive | inactive | inactive | inactive | inactive | inactive | inactive | inactive |  |  |  |
| CNC(=O)c1ccccc1 | inactive | inactive | inactive | inactive | inactive | inactive | inactive | inactive | inactive | inactive |  |  |  |
| O=c1c(-c2ccccc2)c1-c1ccccc1 | 5.35 µM (active) | inactive | 9.52 µM (active) | inactive | 19 µM (active) | 13.4 µM (active) | 16.9 µM (active) | inactive | inactive | inactive |  |  |  |
| CCOC(=O)O[C@H](C)OC(=O)c1ccc2c(c1)cc(C(=O)NC1CCN(C(C)C)CC1)n2Cc1cc(-c2ccc(Cl)s2)on1 | 18.2 µM (active) | inactive | 11.5 µM (active) | 51.3 µM (active) | 12.9 µM (active) | 11.5 µM (active) | 11.5 µM (active) | 45.8 µM (active) | inactive | 18.2 µM (active) |  |  |  |
| C[n+]1cc2c3c(ccc2c2ccc4cc5c(cc4c21)OCO5)OCO3 | 0.465 µM (active) |  | 0.585 µM (active) |  | 0.827 µM (active) | 0.585 µM (active) | 0.465 µM (active) | 4.65 µM (active) |  | 0.737 µM (active) | -26.7% [at 15.8 µM] (inactive) | 16.5% [at 15.8 µM] (inactive) | -1.39% [at 15.8 µM] (inactive) |
| Cc1cccc(S(=O)(=O)O)c1C | inactive | inactive | inactive | inactive | inactive | inactive | inactive | inactive | inactive | inactive |  |  |  |
